Where “and” joins values, the source holds several entries; their conditions need not be identical. Equal values may be shown once. Values without a mark were called inactive. Results filed as inconclusive are left out. Entries that show only a call come without a potency. Calls of active or inactive are those of the source. Unless noted, the call rests on the fitted dose curve; in most records, active means well fitted curve in the direction sought with a large enough effect in the repeat runs; inconclusive means weak or mixed curves; inactive means no such curve, though single readings can be large; an effect the other way counts as inactive or inconclusive.
Legend:
[1] = qHTS assay for small molecules that induce genotoxicity in human embryonic kidney cells expressing luciferase-tagged ATAD5 (AID 651632); further: nearly all actives have a fitted effect of over 15% in size
Procedure, shortened: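 Cells were seeded at 2,000 per well, dosed with compound, and incubated 16 hr at 37C in 5% CO2. Luciferase activity was then quantified after a 30 min room-temperature incubation with Amplite.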

[2] = qHTS assay for small molecule agonists of the p53 signaling pathway - cell viability (AID 651633; calls by dose curve; further: nearly all actives have a fitted effect of over 30% in size; further: potency means the concentration at half of the fitted maximal effect)
Procedure, shortened: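 Viability counter-read: CellTiter-Glo luminescence (30 min, room temperature) in the same p53RE-bla plates. These plates had been exposed to compounds for 16 h at 37 C.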

[3] = qHTS assay for small molecules that induce genotoxicity in human embryonic kidney cells expressing luciferase-tagged ATAD5 - cell viability (AID 651634; calls by dose curve; further: nearly all actives have a fitted effect of over 25% in size)
Procedure, shortened: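 Cells (HEK293T, luciferase-tagged ATAD5) are seeded at 2,000 per well, dosed with compound or DMSO vehicle, and incubated 15.5 hr at 37C and 5% CO2. CellTiter-Fluor is added for 30 min before fluorescence is measured.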

[4] = qHTS assay for small molecule disruptors of the mitochondrial membrane potential - cell viability (AID 720634; calls by dose curve;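 further: human HepG2 liver cancer cells; series mostly up to about 83 µM; nearly all actives have a fitted effect of over 20% in size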)
Procedure, shortened: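 Cytotoxicity was measured by ATP quantitation in HepG2 wells that had first been treated with compound for 1 hr and stained with m-MPI dye; CellTiter-Glo incubation was 30 min at room temperature.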

[5] = qHTS assay to test for compound auto fluorescence at 590 nm (red) in HepG2 cells (AID 720674)
Procedure, shortened: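 1 hr compound incubation on HepG2 cells, 37 C, 5% CO2; plate read ex 540 nm / em 590 nm; intensities reported as Rose Bengal sodium equivalents.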

[6] = qHTS assay to test for compound auto fluorescence at 535 nm (green) in HepG2 cells (AID 720675)
[7] = qHTS assay to test for compound auto fluorescence at 460 nm (blue) in HEK293 cells (AID 720678)
Procedure, shortened: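 HEK293, 2,000 cells/well, 10% dialyzed FBS; attach 4-5 hr 37C; pin compound or DMSO; o/n 37C/5% CO2; fluorescence 405/460 nm; triamterene-equivalent units.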

[8] = qHTS assay to test for compound auto fluorescence at 590 nm (red) in HEK293 cells (AID 720679)
Procedure, shortened: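 Intensity at 540nm excitation and 590nm emission is reported as Rose Bengal sodium-equivalent autofluorescence. Measurements followed overnight exposure (37C, 5% CO2) of HEK293 cells, 2,000 per well, to 23 nL compound.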

[9] = qHTS assay to test for compound auto fluorescence at 535 nm (green) in HEK293 cells (AID 720680)
[10] = qHTS assay to test for compound auto fluorescence at 460 nm (blue) in HEK293 cell free culture (AID 720681)
Procedure, shortened: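 Blue fluorescence (Ex 405/Em 460 nm, triamterene-equivalent) was read immediately after pin transfer of compound or DMSO into medium (DMEM, 10% FBS) without cells.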

[11] = qHTS assay to test for compound auto fluorescence at 590 nm (red) in HEK293 cell free culture (AID 720683)
Procedure, shortened: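 Red-channel autofluorescence of compounds in culture medium (DMEM, 10% FBS), no cells, measured at 540/590 nm. Rose Bengal sodium is the reference fluorophore for equivalence.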

[12] = qHTS assay to test for compound auto fluorescence at 590 nm (red) in HepG2 cell free culture (AID 720684)
Procedure, shortened: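 No cells present: MEM + 10% FBS only. Compound pinned in, red label read (540/590 nm). Activity = fluorescence equivalent to Rose Bengal sodium.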

[13] = qHTS assay to test for compound auto fluorescence at 535 nm (green) in HepG2 cell free culture (AID 720686)
[14] = qHTS assay to test for compound auto fluorescence at 460 nm (blue) in HepG2 cells (AID 720687)
Procedure, shortened: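 Blue-channel autofluorescence (Ex/Em 405/460 nm, triamterene-equivalent) was measured after 1 hr compound exposure at 37 C, 5% CO2. Cells were HepG2, plated overnight at 37 C in MEM plus 10% FBS.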

[15] = qHTS assay for small molecule agonists of the p53 signaling pathway (AID 651631; calls by dose curve; further: nearly all actives have a fitted effect of over 15% in size)
Procedure, shortened: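 Read-out is beta-lactamase FRET fluorescence measured 2 h after substrate addition at room temperature, in HCT-116 cells with a p53 response element-driven reporter exposed to compounds for 16 h at 37 °C.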

[16] = qHTS assay to test for compound auto fluorescence at 460 nm (blue) in HepG2 cell free culture (AID 720685)
Procedure, shortened: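 Cell-free plates of MEM plus 10% FBS received 23 nL compound or DMSO vehicle; blue-channel (405/460 nm) intensity scored against triamterene as reference fluorophore.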

[17] = molecular target: Glucocorticoid receptor (Homo sapiens) (UniProt P04150); test: qHTS assay to identify small molecule agonists of the glucocorticoid receptor (GR) signaling pathway (AID 720691; active means well fitted activation curve with a large enough effect in the signal ratio in the repeat runs, not every such curve was filed as active; the % refers to the signal ratio)
Procedure, shortened: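 Steps: seed GR-bla HeLa cells, incubate 4 h at 37 C/5% CO2; pin-transfer DMSO-dissolved compounds; incubate 18 h at 37 C; add LiveBLAzer B/G FRET substrate; after 2 h at room temperature, measure fluorescence.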

[18] = molecular target: Glucocorticoid receptor (Homo sapiens) (UniProt P04150); test: qHTS assay to identify small molecule antagonists of the glucocorticoid receptor (GR) signaling pathway (AID 720692; active means well fitted inhibition curve with a large enough effect in the signal ratio in the repeat runs, not every such curve was filed as active; the % refers to the signal ratio)
Procedure, shortened: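 Antagonism was scored as loss of dexamethasone-driven (5 nM final) reporter signal in HeLa cells bearing a glucocorticoid response element–beta-lactamase construct, after 18 h compound exposure at 37 C and 2 h FRET substrate loading.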

[19] = qHTS assay to test for compound auto fluorescence at 535 nm (green) in HEK293 cell free culture (AID 720682)
Procedure, shortened: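 Fluorescein serves as the green reference fluorophore; each compound's intrinsic emission at 535 nm (excitation 485 nm) is reported as an equivalent amount of that dye, measured in serum-containing DMEM without cells.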

[20] = qHTS assay for small molecule disruptors of the mitochondrial membrane potential (AID 720635)
Procedure, shortened: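 Mitochondrial membrane potential tracked with Mito-MPS dye, red aggregates (ex 540/em 590 nm) against green monomers (ex 490/em 535 nm). Compound treatment 1 hr at 37C, dye 30 min in HepG2.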

Sequence of Glucocorticoid receptor (Homo sapiens) (P04150 whole entry, looked up): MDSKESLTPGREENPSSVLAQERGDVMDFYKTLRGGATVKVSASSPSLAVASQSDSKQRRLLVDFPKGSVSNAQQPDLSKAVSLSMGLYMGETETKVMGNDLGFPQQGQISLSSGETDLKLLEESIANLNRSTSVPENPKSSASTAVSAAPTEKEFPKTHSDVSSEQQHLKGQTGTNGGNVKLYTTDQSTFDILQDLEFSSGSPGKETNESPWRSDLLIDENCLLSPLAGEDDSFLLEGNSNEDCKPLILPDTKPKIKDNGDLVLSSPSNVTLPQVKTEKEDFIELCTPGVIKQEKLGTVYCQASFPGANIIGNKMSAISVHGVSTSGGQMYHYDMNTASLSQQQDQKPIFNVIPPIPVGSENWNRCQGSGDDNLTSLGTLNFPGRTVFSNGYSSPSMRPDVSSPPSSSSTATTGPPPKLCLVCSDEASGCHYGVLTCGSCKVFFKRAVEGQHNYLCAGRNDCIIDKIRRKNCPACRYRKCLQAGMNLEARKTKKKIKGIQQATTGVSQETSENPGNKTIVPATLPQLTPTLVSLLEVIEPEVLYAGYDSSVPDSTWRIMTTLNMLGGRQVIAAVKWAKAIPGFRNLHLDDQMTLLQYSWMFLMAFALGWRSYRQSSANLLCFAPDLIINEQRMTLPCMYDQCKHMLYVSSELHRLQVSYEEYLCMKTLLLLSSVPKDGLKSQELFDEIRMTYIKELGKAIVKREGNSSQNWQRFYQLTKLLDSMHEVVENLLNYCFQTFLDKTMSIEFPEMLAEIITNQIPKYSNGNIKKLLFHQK

Structure (SMILES) | outcome [1] | Potency [2] | Potency [3] | Potency [4] | outcome [5] | outcome [6] | outcome [7] | outcome [8] | outcome [9] | outcome [10] | outcome [11] | outcome [12] | outcome [13] | outcome [14] | Potency [15] | outcome [16] | Potency [17] | Potency [18] | outcome [19] | Potency [20]
O=P(O)(O)c1ccccc1 | inactive | inactive | inactive | inactive | inactive | inactive | inactive | inactive | inactive | inactive | inactive | inactive | inactive | inactive |  |  |  |  |  | 
NC1(c2ccccc2)CCCCC1 | inactive | inactive | inactive |  | inactive | inactive |  | inactive | inactive | inactive | inactive |  | inactive | inactive | inactive | inactive |  |  |  | 
CNC(=O)Oc1cc(C)c(N(C)C)c(C)c1 | inactive | inactive | inactive | inactive | inactive | inactive | inactive | inactive | inactive | inactive | inactive |  | inactive | inactive |  | inactive | inactive | inactive |  | 
C=CC1(C)OC(=O)N(c2cc(Cl)cc(Cl)c2)C1=O (stereo not given) | inactive | inactive | inactive |  | inactive | inactive | inactive | inactive | inactive |  | inactive | inactive | inactive | inactive | inactive | inactive | inactive | inactive |  | 
C/C(=N\NC(=O)Nc1cc(F)cc(F)c1)c1ncccc1C(=O)O | inactive | inactive | inactive |  | inactive |  | inactive | inactive | inactive | inactive | inactive | inactive | inactive | inactive | inactive |  | inactive |  | inactive | 
O=C(O)C(Br)(Br)Br | inactive | inactive | inactive | inactive | inactive | inactive | inactive | inactive | inactive | inactive | inactive | inactive | inactive | inactive |  | inactive |  |  | inactive | 
CCOP(=S)(OCC)SCCl | inactive | inactive | inactive | inactive | inactive | inactive | inactive | inactive | inactive | inactive | inactive | inactive | inactive | inactive |  | inactive | inactive | inactive |  | 
[P]#[In] | inactive | inactive | inactive |  | inactive | inactive |  | inactive | inactive | inactive | inactive | inactive | inactive | inactive | inactive | inactive | inactive | inactive | inactive | 
NCCOS(=O)(=O)O | inactive | inactive | inactive | inactive | inactive |  | inactive | inactive | inactive | inactive | inactive | inactive | inactive | inactive |  |  | inactive | inactive | inactive | 
CON(C)C(=O)Nc1ccc(Br)c(Cl)c1 | inactive | inactive | inactive |  | inactive | inactive | inactive | inactive | inactive | inactive | inactive | inactive | inactive | inactive |  | inactive | inactive |  | inactive | 
CCN[C@@H](C)Cc1cccc(C(F)(F)F)c1 | inactive | inactive | inactive | inactive | inactive | inactive |  | inactive | inactive | inactive | inactive |  | inactive | inactive |  | inactive | inactive |  | inactive | 
CC[C@@H](CO)NC(=O)[C@@H]1C=C2c3cccc4[nH]cc(c34)C[C@H]2N(C)C1 | inactive | inactive | inactive |  | inactive |  | inactive | inactive | inactive | inactive | inactive |  | inactive | inactive |  | inactive | inactive |  |  | inactive
ClC1=C(Cl)C2(Cl)C(CBr)CC1(Cl)C2(Cl)Cl (stereo not given) | inactive | 26.6 µM (active) and 61.1 µM (active) | inactive | inactive | inactive |  |  | inactive | inactive | inactive | inactive | inactive | inactive | inactive |  | inactive | inactive | inactive | inactive | 
O=c1[nH]c2ccccc2o1 | inactive |  | inactive | inactive | inactive | inactive | inactive | inactive | inactive | inactive | inactive | inactive | inactive | inactive |  | inactive | inactive |  | inactive | inactive
CCOC(=O)COc1ccc(Cl)cc1Cl | inactive | inactive | inactive | inactive | inactive |  | inactive | inactive | inactive | inactive | inactive | inactive | inactive | inactive |  | inactive | inactive |  | inactive | 
CCN[C@H](C)Cc1cccc(C(F)(F)F)c1 | inactive | inactive | inactive | inactive | inactive | inactive | inactive | inactive | inactive |  | inactive | inactive | inactive | inactive |  |  | inactive | inactive | inactive | 

Source: PubChem BioAssay (Tox21)
